# Luc counter: Counterscreen for Luciferase (Kinase-Glo TM) Inhibition; Luciferin 4-monooxygenase (Photuris pensylvanica), Q27757; Kinase-Glo luciferase, ATP luminescence, 8 min; Potency, µM (highest dose often 38.3 µM), without a hit: at the top dose activity change, negative = inhibition, most hits filed as inhibitors; 200,000 compounds, 0.28% hits; AID 1379, 2008; also: % is scaled to controls: 0 for no effect and ±100 for the full control effect; nearly all actives have a fitted effect of over 60% in size
#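 Compound is pinned into ATP-containing buffer (10 uM ATP, imidazole pH 7.2, 7 mM MgCl2). Kinase-Glo luciferase reagent is then added. Light output is recorded following an 8-min room-temperature incubation.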
# ELG1 genotox: qHTS screen for small molecules that induce genotoxicity in human embryonic kidney (HEK293T) cells expressing luciferase-tagged ELG1. HEK293T ELG1-luciferase reporter, luminescence, 16 h. Potency, µM (top dose mostly 46 µM), for the others: at the top dose activity change, positive = activation, hits mostly activators. 330,000 compounds, 1.3% hits; also: % of control where 0% means no effect; nearly all actives have a fitted effect of over 60% in size
#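 DMSO vehicle served as control against compound-treated ELG1-luciferase HEK293T cells; exposure lasted 16 hr at 37 °C and 5% CO2, followed by ONE-Glo luminescence detection after 30 min.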
# FLuc counter: qHTS profiling assay for firefly luciferase inhibitor/activator using purifed enzyme and Km concentrations of substrates (counterscreen for miR-21 project). purified FLuc, Km substrates, luminescence inhibition. Luciferin 4-monooxygenase (Photinus pyralis), P08659. Potency, µM (highest dose often 57.5 µM), without a hit: top-dose activity change, negative = inhibition, actives largely listed as inhibitors. 360,000 compounds, 6.9% hits;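 also: plate controls were vehicle for no effect and reference inhibitor for full effect; nearly all actives have a fitted effect of over 55% in size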
# Target sequence (P08659 whole entry, looked up): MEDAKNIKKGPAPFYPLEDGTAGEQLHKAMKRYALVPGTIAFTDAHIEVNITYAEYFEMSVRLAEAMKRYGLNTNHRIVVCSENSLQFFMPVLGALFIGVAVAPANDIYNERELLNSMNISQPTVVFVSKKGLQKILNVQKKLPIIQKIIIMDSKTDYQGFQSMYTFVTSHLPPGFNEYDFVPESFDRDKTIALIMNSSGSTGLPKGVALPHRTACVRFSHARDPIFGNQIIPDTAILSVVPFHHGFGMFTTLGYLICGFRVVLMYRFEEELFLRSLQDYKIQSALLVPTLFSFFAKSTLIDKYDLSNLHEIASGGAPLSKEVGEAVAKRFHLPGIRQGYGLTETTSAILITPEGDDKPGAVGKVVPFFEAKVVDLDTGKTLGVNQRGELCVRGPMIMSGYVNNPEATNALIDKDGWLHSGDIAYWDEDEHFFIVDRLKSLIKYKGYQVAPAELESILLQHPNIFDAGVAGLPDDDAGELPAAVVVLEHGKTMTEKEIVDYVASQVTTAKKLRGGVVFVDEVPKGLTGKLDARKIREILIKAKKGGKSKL
#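 Purified P. pyralis luciferase, 10 nM final, with Km-level 10 uM D-luciferin and 10 uM ATP in 50 mM Tris acetate pH 7.5, 10 mM Mg acetate, 0.01% Tween-20, 0.05% BSA; 6-point qHTS titration about 60 µM downward; luminescence read.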
# SMN2 splice enh: qHTS Assay for Enhancers of SMN2 Splice Variant Expression; AID 1458, 2008; Potency, µM (highest dose often 46.1 µM), for inactives: top-dose activity change, positive = activation, hits mostly activators; HEK293 SMN2-luciferase splicing reporter, luminescence, 30-36 h; 210,000 compounds, 2.8% hits; also: % of control where 0% means no effect; nearly all actives have a fitted effect of over 55% in size
#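 HEK293 cells carry an SMN2 minigene-luciferase reporter in which exon 7 inclusion puts luciferase in frame. Cells were seeded at 2000 cells/well, attached for 10-12 hours, then exposed to compounds for 30-36 hours at 37C before ONE-Glo luminescence.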
# NPC1 promoter act: qHTS Assay for NPC1 Promoter Activators; AID 485313, 2010; Huh7 NPC1 promoter luciferase reporter, 24 h; 320,000 compounds, 2.4% hits; Potency, µM (top dose mostly 9.22 µM), for inactives: top-dose activation, hits mostly activators; also: % of control where 0% means no effect; nearly all actives have a fitted effect of over 60% in size
#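 Compounds in DMSO were transferred onto Huh7 NPC1-luciferase reporter cells pre-incubated 2 h; after 24 h at 37 °C, Amplite reagent was dispensed and luminescence recorded 10 min later.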
# Rab9 prom act: qHTS Assay for Rab9 Promoter Activators; Huh7 Rab9 promoter-luciferase reporter, luminescence, 24 h; 320,000 compounds, 2.8% hits; AID 485297, 2010; Potency, µM (highest dose often 9.22 µM), inactives show at the highest dose activation, negative = inhibition, most hits filed as activators; also: % of control where 0% means no effect; nearly all actives have a fitted effect of over 60% in size
#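 Measured in stably transfected Huh7 cells bearing a Rab9 promoter–luciferase construct: 24 h compound treatment at 37 °C, followed by luminescence detection.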
# Starred values were filed as active, the others as inactive; ? = inconclusive; · = no result shown; [ ] = another dose, or the depositor's remark. Only some compounds are listed: those with a hit (about 7.5% of all), similar ones and a draw of the others. Calls follow the shape of the dose curve; as a rule, active = well fitted curve in the direction sought with a large enough effect; inconclusive = small, poorly fitted or top-dose-only effect, or another doubt; inactive = no such curve, though single readings can be large; an effect the other way counts as inactive or inconclusive. Potency is read from the fitted curve at half-maximal effect.
SMILES,Luc counter,ELG1 genotox,FLuc counter,SMN2 splice enh,NPC1 promoter act,Rab9 prom act
CCN(Cc1ccccc1)C(=O)c1cc2ccc3cccnc3c2[nH]1,·,·,9.53µM*,·,·,·
Cc1nc2ccccn2c1C(=O)Nc1ccc2c(c1)OCCO2,-22.5%,?,12µM*,7.08µM*,?,?
COc1ccc(-c2csc(NC(=O)C3CCCO3)n2)cc1 (centres undefined),0.6%,?,21.3µM*,2.7%,?,3.98µM*
COc1cccc(NC(=O)c2oc3ccccc3c2NC(=O)c2cc3ccccc3o2)c1,·,·,?,1.1%,·,·
O=C(Nc1ccc(N2CCN(CCOc3ccc(Cl)cc3)CC2)c(C(=O)O)c1)c1ccc(F)cc1,·,·,-17.6%,·,·,·
Cc1ccc([N+](=O)[O-])cc1N=Nc1c(C)[nH]n(C(N)=S)c1=O,·,-2.4%,-0.8%,·,-0.8%,-5.9%
O=C(NC1CCCC1)c1cc(-c2cccc(Cl)c2)on1,·,18.3µM*,15.1µM*,·,2.82µM*,2.82µM*
Nc1nnc(-c2ccccc2[N+](=O)[O-])o1,1.2%,1.8%,-7.6%,-0.9%,-1.2%,-4.8%
O=C1NC(=O)/C(=C\c2ccc(OCc3ccccc3)cc2)S1,·,11.0%,19µM*,·,3.6%,15.8%
COc1ccc(-c2cc(=O)c3cc(C)ccc3[nH]2)cc1,-5.3%[39.9 µM],13µM*,1.69µM*,7.08µM*,3.16µM*,3.16µM*
COCCCN(C(=O)c1ccccc1)c1nc(-c2ccc(OC)cc2)cs1,·,-5.2%,-8.3%,·,1.7%,4.9%
CC(C)(C)NC(=O)Nc1ccc(F)c(Cl)c1,·,-6.2%,?,·,-3.3%,-1.1%
O=C(CC1(O)C(=O)Nc2ccccc21)c1ccccc1O (centres undefined),5.0%,1.7%,-1.3%,10.6%,-4.0%,9.9%
Cc1ccc(NC(=O)C2Cc3ccccc3O/C2=N\O)cc1C (centres undefined),·,?,-12.3%,·,27.7%,?
CCS(=O)(=O)N1CC(=O)N(c2ccc(C)c(C)c2)C(C)(C(=O)NC2CCCCCC2)C1 (centres undefined),·,·,-1.1%,·,·,·
CCN(CC)CCn1c(-c2ccccc2)nc2c(N3CCOCC3)nc(C)nc21,-2.3%,·,·,-6.8%,·,·
Cc1cc(C(=O)O)ccc1-c1ccc(CO)o1,3.2%,15.4%,26.9µM*,1.0%,3.1%,9.7%
Cc1ccc(C(=O)NCCn2cc(SCC(=O)Nc3cc(C)on3)c3ccccc32)cc1,-1.0%,?,5.36µM*,-66.5%,0.2%,?
CS(=O)(=O)c1ccc2nc(NC(=O)c3cc4ccccc4o3)sc2c1,-4.7%,0.7%,2.69µM*,20.9%,?,?
COCCCNC(=O)C(=O)Nc1cc2c3c(c1)CCN3C(=O)CC2,·,14.3%,0.5%,·,-0.8%,1.3%
C=CCn1c(-c2cc(-c3ccc(C)cc3)nc3ccccc23)n[nH]c1=S,-3.2%,-6.9%,10.7µM*,3.9%,-0.9%,-4.2%
CCc1ccc(NC(=O)C(Cc2ccccc2)NS(=O)(=O)c2ccc3c(c2)CCN3C(C)=O)cc1 (centres undefined),·,·,-0.1%,-17.5%,·,·
COc1ccc2cc3c(N)c(C(=O)N4CCCC4)sc3nc2c1,-6.4%,?,2.69µM*,11.2µM*,1.78µM*,1.41µM*
CC(C)(C)n1ncc2c(=O)n(Cc3cccc(Cl)c3Cl)cnc21,·,·,-12.5%,·,·,·
Cc1ccc(S(=O)(=O)c2nc(-c3ccccc3Cl)oc2N(C)C)cc1,·,?,15.1µM*,·,-3.9%,-0.8%
O=C(Nc1nc2c(s1)CCCC2)c1ccc(Br)s1,-4.3%,?,1.51µM*,?,2.82µM*,0.501µM*
O=S(=O)(c1ccc(Cl)cc1)c1nc(-c2ccccc2)oc1N1CCN(c2ccccc2)CC1,·,·,-0.2%,12.8%,·,·
Cc1cc(=O)[nH]c(N/N=C/c2ccccc2Cl)n1,·,5.4%,-11.8%,·,15.3%,18.6%
COc1ccc(Cl)cc1C(=O)NC1=NCCS1,·,3.4%,?,·,0.4%,14.0%
Cc1ccccc1Nc1c(-c2cccc(N(C)C)c2)nc2ccc(Br)cn12,·,·,-1.3%,?,·,·
